From PubChem BioAssay AID1159580 (chemical genetic matrix, 2015)
Screen size: about 5,500 compounds; about 2,000 (36%) were called active. About 18% were inconclusive and are not listed. No stated cut-off is given here; in the data, active means normalized growth mostly below about 0.91 (no sharp cut-off); inconclusive means no clear call, values can overlap the other calls; inactive means mostly above about 0.92. Some of the results follow.

Assay: chemical genetic growth profiling, strain panel (AID 1159580);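 further: tested at 20 µM; growth read once vehicle control cultures reached saturation at 30 °C; 1 = growth at the plate median or of vehicle wells; lower values mean less growth of the strain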
Conditions: S. cerevisiae deletion strains, growth OD

Measured: normalized growth

CC1CC2C3CC(F)C4=CC(=O)C=CC4(C)C3(F)C(O)CC2(C)C1(O)C(=O)CO (centres undefined)
inactive: locus YAL013W, strain DEP1, hits give low values 1.03 | locus YAL021C, strain ccr4, hits give low values 0.997 | locus YAL026C, strain drs2, hits give low values 1 | locus YAL030W, strain snc1, hits give low values 1 | locus YBL061C, strain skt5, hits give low values 0.996 | locus YBR009C, strain hhf1, hits give low values 0.997 | locus YBR021W, strain FUR4, hits give low values 1.03 | locus YBR023C, strain chs3, hits give low values 0.988 | locus YBR171W, strain sec66, hits give low values 0.997 | locus YBR229C, strain ROT2, hits give low values 1.01 | locus YBR231C, strain swc5, hits give low values 0.992 | locus YBR279W, strain paf1, hits give low values 0.989 | locus YCL011C, strain gbp2, hits give low values 0.992 | locus YCL016C, strain dcc1, hits give low values 0.98 | locus YCL029C, strain bik1, hits give low values 1.03 | locus YCL061C, strain MRC1, hits give low values 0.999 | locus YCL069W, strain vba3, hits give low values 1.01 | locus YCR088W, strain abp1, hits give low values 1 | locus YDL005C, strain med2, hits give low values 0.993 | locus YDL035C, strain GPR1, hits give low values 1.05 | locus YDL040C, strain nat1, hits give low values 0.997 | locus YDL074C, strain BRE1, hits give low values 1.09 | locus YDL101C, strain DUN1, hits give low values 1.02 | locus YDL134C, strain PPH21, hits give low values 1.01 | locus YDL185W, strain tfp1, hits give low values 1.03 | locus YDL192W, strain arf1, hits give low values 1.03 | locus YDR001C, strain nth1, hits give low values 1.01 | locus YDR069C, strain doa4, hits give low values 1.01 | locus YDR101C, strain arx1, hits give low values 1.02 | locus YDR137W, strain rgp1, hits give low values 0.995 | locus YDR150W, strain NUM1, hits give low values 1.03 | locus YDR159W, strain sac3, hits give low values 1.01 | locus YDR162C, strain NBP2, hits give low values 1.02 | locus YDR195W, strain ref2 0.968 | locus YDR297W, strain sur2, hits give low values 0.99 | locus YDR318W, strain mcm21, hits give low values 1.05 | locus YDR334W, strain swr1, hits give low values 0.994 | locus YDR335W, strain msn5, hits give low values 1 | locus YDR388W, hits give low values 1.01 | locus YDR392W, strain spt3, hits give low values 0.995 | locus YDR502C, strain sam2, hits give low values 1.02 | locus YEL003W, strain gim4, hits give low values 1.01 | locus YEL037C, strain rad23, hits give low values 1 | locus YEL061C, strain CIN8 (second series), hits give low values 1.01 | locus YEL061C, strain CIN8, hits give low values 1.01 | locus YER015W, strain faa2, hits give low values 1 | locus YER016W, strain bim1, hits give low values 0.995 | locus YER110C, hits give low values 1.03 | locus YER111C, strain swi4, hits give low values 1 | locus YER155C, strain BEM2 (second series), hits give low values 1.03 | locus YER155C, strain BEM2, hits give low values 0.999 | locus YER167W, strain BCK2, hits give low values 1.05 | locus YFR010W, strain ubp6, hits give low values 1.01 | locus YGL078C, strain dbp3, hits give low values 1.02 | locus YGL086W, strain mad1, hits give low values 1.04 | locus YGL167C, strain pmr1, hits give low values 0.991 | locus YGL173C, strain kem1, hits give low values 1.01 | locus YGL227W, strain vid30, hits give low values 0.998 | locus YGL240W, strain doc1, hits give low values 1 | locus YGL248W, strain PDE1, hits give low values 1.01 | locus YGL253W, strain hxk2, hits give low values 0.983 | locus YGR078C, strain PAC10, hits give low values 1.04 | locus YGR135W, strain pre9, hits give low values 1.03 | locus YGR229C, strain SMI1, hits give low values 1.02 | locus YGR252W, strain gcn5, hits give low values 1.06 | locus YHR013C, strain ard1, hits give low values 0.985 | locus YHR027C, strain rpn1, hits give low values 1.01 | locus YHR030C, strain SLT2, hits give low values 1.02 | locus YHR079C, strain IRE1 (second series), hits give low values 1.02 | locus YHR094C, strain hxt1, hits give low values 1.02 | locus YHR129C, strain ARP1, hits give low values 1.01 | locus YHR142W, strain chs7, hits give low values 0.995 | locus YHR200W, strain rpn10, hits give low values 1.03 | locus YIL066C, strain RNR3, hits give low values 1.04 | locus YIL073C, strain SPO22, hits give low values 1.1 | locus YIL125W, strain kgd1, hits give low values 1.02 | locus YIR030C, strain dcg1, hits give low values 1.02 | locus YJL092W, strain hpr5, hits give low values 1 | locus YJL095W, strain BCK1 (second series), hits give low values 0.997 | locus YJL095W, strain BCK1, hits give low values 1.02 | locus YJL115W, strain asf1, hits give low values 1.01 | locus YJL129C, strain trk1, hits give low values 0.997 | locus YJL134W, strain LCB3, hits give low values 1.02 | locus YJL154C, strain vps35, hits give low values 1.01 | locus YJL164C, strain tpk1, hits give low values 1.01 | locus YJL166W, strain qcr8, hits give low values 0.993 | locus YJL168C, strain set2, hits give low values 1.02 | locus YJL187C, strain SWE1 (second series), hits give low values 1.02 | locus YJL187C, strain SWE1, hits give low values 0.986
